# In PubChem BioAssay AID1851 (National Center for Advancing Translational Sciences (NCATS), 2009):
# About 4,000 (25%) of roughly 16,000 compounds were called active. About 26% were inconclusive and are not listed. Only a sample is shown. Values without a mark were called inactive. Calls follow the shape of the dose curve; as a rule, active = well fitted curve in the direction sought with a large enough effect; inconclusive = small, poorly fitted or top-dose-only effect, or effect the other way; inactive = no such curve, though single readings can be large or run the other way.
# Molecular target: Cytochrome P450 2C9 (Homo sapiens) (UniProt P11712)
# Test: Cytochrome panel assay with activity outcomes
# Conditions: recombinant CYP, pro-luciferin dealkylation, luminescence, p450-cyp2c9; series mostly up to 57.1 µM; activity, negative = inhibition: at the top concentration
# % is scaled to controls: 0 for no effect and ±100 for the full control effect.
# Sequence of Cytochrome P450 2C9 (Homo sapiens) (P11712 whole entry, looked up): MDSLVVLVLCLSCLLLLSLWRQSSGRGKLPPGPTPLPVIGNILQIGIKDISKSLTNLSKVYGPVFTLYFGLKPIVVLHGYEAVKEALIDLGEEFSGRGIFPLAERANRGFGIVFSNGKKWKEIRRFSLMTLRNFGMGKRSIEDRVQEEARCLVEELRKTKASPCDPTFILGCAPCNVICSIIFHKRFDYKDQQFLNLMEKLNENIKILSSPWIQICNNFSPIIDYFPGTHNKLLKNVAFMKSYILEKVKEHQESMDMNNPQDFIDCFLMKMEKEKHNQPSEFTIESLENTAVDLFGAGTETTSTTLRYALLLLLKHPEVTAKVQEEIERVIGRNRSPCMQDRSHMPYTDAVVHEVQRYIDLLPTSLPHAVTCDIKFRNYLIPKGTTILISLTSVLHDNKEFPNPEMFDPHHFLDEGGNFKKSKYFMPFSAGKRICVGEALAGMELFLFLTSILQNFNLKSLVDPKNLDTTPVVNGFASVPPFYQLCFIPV
SMILES,"activity, negative = inhibition",AC50
CCc1cc2c(nc1CC)CCN(CC/C(C)=N/O[C@@H]1O[C@H](COC(C)=O)[C@H](OC(C)=O)[C@H](OC(C)=O)[C@H]1OC(C)=O)C2,1.56% [at 11.4 µM],–
COCC(=O)N1CCC2(CC1)CCN(c1ccccn1)CC2,-6.99%,–
O=[N+]([O-])c1nccn1C[C@H](O)CN1CCCCC1,0.319% [at 11.4 µM],–
Cc1nc2c(O)cccc2c(=O)[nH]1,–,3.98 µM (active)
Clc1cccc(Cl)c1CSc1nnc(/C=C/c2ccccc2)o1,-33%,–
OCCN1CCN(CCOc2cccc(Cl)c2)CC1,-19.2%,–
O=C(Nc1ccccc1)C(Cc1ccccc1)NC(=O)C12CC3CC(CC(C3)C1)C2 (centres undefined),-27.7%,–
CCCCOc1ccc(CNn2c(C)nc3ccccc3c2=O)cc1,–,4.47 µM (active)
COc1ccccc1CNC(=O)c1cc2c(C)nn(Cc3ccc(F)cc3)c2s1,–,2.24 µM (active)
CCN1CCN(c2nc3c(c(=O)[nH]c(=O)n3C)n2CCCSc2ncccn2)CC1,-17%,–
C=C[C@@]1(C)CC(=O)[C@@]2(O)[C@@]3(C)[C@@H](O)CCC(C)(C)[C@@H]3[C@H](O)[C@H](OC(C)=O)[C@@]2(C)O1,1.57%,–
N=C(N)SCc1nc(-c2ccc(Cl)cc2)no1,–,3.98 µM (active)
COC(=O)C/C=C\[C@@H](C)[C@@H](/C=N\O[C@@H]1O[C@H](COC(C)=O)[C@H](OC(C)=O)[C@H](OC(C)=O)[C@H]1OC(C)=O)OC,-21% [at 11.4 µM],–
CN(C)C(=O)c1ccc(-c2nccc(NCc3cccs3)n2)cc1,10.6% [at 2.29 µM],–
CC(=O)NCCNc1ccnc(-c2ccccc2C(F)(F)F)n1,9.95% [at 2.29 µM],–
CCOC(=O)Nc1ccc(C(=O)Oc2ccccc2)c(O)c1,–,17.8 µM (active)
Cc1cccc(CNc2ncncc2-c2ccccc2Cl)c1,7.19% [at 2.29 µM],–

SMILES,"activity, negative = inhibition",AC50
O=C1C2C3C=CC(C3)C2C(=O)N1/N=C/c1cn(Cc2ccccc2)c2ccccc12 (centres undefined),-48.5%,–
CSc1nc2ccccc2cc1/C=C(\C#N)c1ccc(Cl)cc1Cl,–,25.1 µM (active)
CCCn1cnc2c1c(=O)n(CCCCC(C)=O)c(=O)n2C,4.22%,–
NS(=O)(=O)c1ccc(N=Nc2nc3[nH]c(=O)[nH]c(=O)c3[nH]2)cc1,0.503% [at 11.4 µM],–
O=C(c1ccco1)N1CCN(c2cc(=O)n(C3CCCCC3)c(=O)[nH]2)CC1,-1.48%,–
CCOC(=O)c1ccc(Nc2nc(=O)c3cccnc3s2)cc1,–,7.94 µM (active)
O=S(=O)(Nc1ccc(Cc2ccncc2)cc1)c1cccs1,–,0.02 µM (active)
COc1ccc(-c2noc(C3CCCN(C(=O)c4ccccc4OC)C3)n2)cc1OC (centres undefined),–,11.2 µM (active)
Cc1cc2ccccc2c[n+]1CC(O)C[n+]1cc2ccccc2cc1C,8.36% [at 11.4 µM],–
COC(=O)CSc1nnc(-c2ccccc2OC)n1-c1ccc(C)cc1,-65.9%,–
COc1ccc(COC(=O)N/N=C2/C[C@@H](O)[C@@H](O)[C@@H]3[C@@H]4C(=O)N([C@@H](C)c5ccccc5)C(=O)[C@H]4CC[C@@H]23)cc1,-19.2% [at 11.4 µM],–
Cc1cc(Cc2c(C)c(C)c(Cc3cc(C)cc(C(C)(C)C)c3O)c(C)c2C)c(O)c(C(C)(C)C)c1,9.35% [at 11.4 µM],–
Cc1nn(Cc2c(F)c(F)c(F)c(F)c2F)c(C)c1NC(=O)c1cccc(COc2ccc(Cl)cc2)c1,–,2.82 µM (active)
O=C(Nc1ccccc1[N+](=O)[O-])C1C(c2ccccc2)=C1c1ccccc1,–,6.31 µM (active)
COc1cc2nc(N3CC=[N+](C(=O)c4ccco4)CC3)nc(N)c2cc1OC,-8.49%,–
CCc1c(C(=O)O)[nH]c2ccc(Br)cc12,–,15.8 µM (active)
CO[C@@H]1COC(=O)[C@H]2CCCN2C(=O)[C@@H](C)COC(=O)C/C=C\[C@H]1C,14.2% [at 11.4 µM],–
